Bioassay records as filed in PubChem.
STK33 kin inh = blocks human STK33 kinase activity | ADP-Glo luminescence, MBP substrate | Q9BYT3 | inhibition, % at 12.5 µM | 0.44% of 27,000 active | AID 2322; in the data active = inhibition above about 20%
Target sequence (Q9BYT3 whole entry, looked up): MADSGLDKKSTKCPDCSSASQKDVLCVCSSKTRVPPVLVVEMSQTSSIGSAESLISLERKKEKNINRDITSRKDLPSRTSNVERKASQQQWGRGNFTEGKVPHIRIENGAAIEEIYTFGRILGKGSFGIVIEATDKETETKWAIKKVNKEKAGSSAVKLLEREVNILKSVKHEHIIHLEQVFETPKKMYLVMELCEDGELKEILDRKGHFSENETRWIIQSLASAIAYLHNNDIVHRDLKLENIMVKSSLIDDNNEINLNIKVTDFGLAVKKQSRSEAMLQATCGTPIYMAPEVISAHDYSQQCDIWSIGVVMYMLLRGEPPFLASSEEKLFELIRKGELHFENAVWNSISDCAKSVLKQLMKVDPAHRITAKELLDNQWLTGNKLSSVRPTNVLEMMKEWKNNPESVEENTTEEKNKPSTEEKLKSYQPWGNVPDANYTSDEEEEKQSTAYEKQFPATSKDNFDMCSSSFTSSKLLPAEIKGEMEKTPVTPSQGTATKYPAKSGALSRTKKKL
NOMO-1 viab = STK33 inhibitor candidate reducing NOMO-1 cell viability. NOMO-1 AML viability, CellTiter-Glo luminescence, 72 h. inhibition, % (concentration not given with the values). 7.5% of 37,000 active. AID 2330; in the data active = inhibition above about 80%
PD-1 reversal = activators reversing PD-1 mediated T-cell inhibition | activation, % (test concentration not listed) | 29,000 tested, under 10 active | primary human CD4 T cells, PD-L1 beads, CellTiter-Glo 96 h; call rule not given here;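 also: 0% = median vehicle wells and 100% = positive control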
Numbers without * were called inactive; ? = inconclusive; . = no result shown. This is one part of a sample in which hits are shown more often than they occur.

SMILES	STK33 kin inh	NOMO-1 viab	PD-1 reversal
Cc1onc(-c2ccccc2)c1C(=O)Nc1cccc(S(=O)(=O)N(C)C)c1	1	9	.
COC(=O)c1sc(SCCOC(=O)c2ccccc2Cl)c2c1CC(C)(C)CC2=O	.	6	1
C[C@@H]1CN([C@@H](C)CO)C(=O)Cc2cc(NC(=O)Nc3cccc4ccccc34)ccc2O[C@@H]1CN(C)Cc1ccc(Cl)c(Cl)c1	5	129*	-5
O=C(CN1C(=O)c2ccccc2S1(=O)=O)Nc1ccc(N2CCOCC2)cc1	-3	1	.
O=C(Nc1ccc(I)cc1C(=O)NCc1cccnc1)c1ccc(Cl)cc1Cl	3	-5	0
Cc1ccc(SC(C)C(=O)Nc2ccc(C(C)(C)C)cc2)cc1 (stereo not given)	1	49	0
COc1ccc(CN2C(=O)C(O)(CC(=O)c3cccnc3)c3ccccc32)cc1OC (stereo not given)	-6	106*	-4
Cc1cccc(-c2nnc(SCc3nc4ccccc4c(=O)[nH]3)n2-c2ccccc2)c1	0	20	.
O=C(NCc1ccco1)c1ccc(NC(=O)c2ccco2)cc1	4	-21	.
Cc1cc(=S)nc(-c2ccccn2)[nH]1	.	112*	-5
O=C1Nc2ccccc2/C1=C\c1c(Cl)[nH]c2ccccc12	29*	97*	-1
Cc1cccc(C)c1NC(=O)CSc1nnnn1-c1ccc(I)cc1	1	19	.
C=C1CCC2C(C)(CO)CCCC2(C)C1CC/C(C)=C/C(=O)O (stereo not given)	-7	.	.
C[C@@H]1CCCCO[C@@H](CN(C)C(=O)c2ccccc2)[C@@H](C)CN([C@H](C)CO)C(=O)c2cc(NC(=O)c3ccccc3)ccc2O1	1	15	-1
Cc1cccc(NC(=O)CC(C(=O)O)N2CCOCC2)c1 (stereo not given)	-2	-4	2
CCOC(=O)NC(=S)Nc1ccc(F)cc1	.	-25	0
C[C@H]1CN([C@@H](C)CO)C(=O)c2cccc(NC(=O)c3ccc(-c4nccs4)cc3)c2O[C@H]1CN(C)Cc1ccc(C(=O)Nc2ccccc2N)cc1	.	101*	-2
C=CCN1C(=O)[C@@]2(O[C@@H](CCn3cc(CCO)nn3)[C@H]([Si](C)(C)c3ccc(OC)cc3)[C@H]2C)c2cc(N3C(=O)c4cccc5cccc3c45)ccc21	7	.	.
COc1ccc(N(C(=O)c2ccccc2)S(=O)(=O)c2cccc([N+](=O)[O-])c2)cc1	3	37	-1
Cc1ccc(-c2csc3nnc(SCC(=O)c4ccc(Cl)c(Cl)c4)n23)cc1	1	103*	-6
O=C(CC1(O)C(=O)N(Cc2cccc3ccccc23)c2ccccc21)c1ccc(F)cc1 (stereo not given)	2	84*	.
CC(=O)O[C@@H]1C[C@@H](C)[C@](O)(CCC2=CC(=O)OC2)[C@@]2(C)CCCC(C)(C)C12 (stereo not given in full)	-5	104*	-3
COc1cc2ccc(=O)oc2cc1OCC=C(C)C	-5	.	.
C[C@@H]1CCCCO[C@@H](CN(C)C(=O)C2CCCCC2)[C@@H](C)CN([C@H](C)CO)C(=O)c2cc(NS(=O)(=O)c3ccccc3)ccc2O1	6	101*	.
Cc1cccc(NC(=O)c2ccc(OC(C)C(=O)Nc3ccccc3C(F)(F)F)cc2)c1C (stereo not given)	-3	113*	-3
SMILES	STK33 kin inh	NOMO-1 viab	PD-1 reversal
COc1ccc(NC(=O)Nc2ccc3c(c2)C(=O)N([C@H](C)CO)C[C@@H](C)[C@H](CN(C)Cc2ccc(-c4ccccc4)cc2)O3)cc1	.	119*	-3
C[C@@H]1CN([C@@H](C)CO)C(=O)c2cc(NC(=O)Nc3ccc(C(F)(F)F)cc3)ccc2O[C@@H]1CN(C)S(=O)(=O)c1ccc(Cl)cc1	.	8	-1
O=C(Nc1ccc(I)cc1C(=O)NCc1ccco1)c1ccco1	8	33	-3
CCCC[C@@H](C)/C=C(C)/C=C(\C)C(=O)NC1=C[C@@](O)(/C=C/C=C/C=C/C(=O)NC2C(=O)CCC2=O)[C@@H]2O[C@@H]2C1=O	-3	142*	-57
COc1ccc(N(CC(=O)Nc2ccccc2Br)S(C)(=O)=O)cc1OC	-3	3	1
C[C@@H]1CCCCO[C@@H](CN(C)Cc2ccc(C(F)(F)F)cc2)[C@@H](C)CN([C@H](C)CO)C(=O)c2cc(NS(=O)(=O)c3ccc(F)cc3)ccc2O1	1	110*	-8
COc1ccc(OC)c(C(C)NC(=O)Nc2cccc([N+](=O)[O-])c2)c1 (stereo not given)	-2	2	-2
Cc1ccc(-c2nc3ncccc3o2)cc1NC(=O)COc1cc(Cl)c(Cl)cc1Cl	5	74	.
C[C@@H]1CN([C@H](C)CO)C(=O)c2cccc(NC(=O)NC3CCCCC3)c2O[C@@H]1CN(C)Cc1ccc(-c2ccccc2)cc1	.	37	1
C[C@@H]1CN([C@H](C)CO)C(=O)c2cc(NC(=O)Cc3cn(C)c4ccccc34)ccc2O[C@H]1CN(C)Cc1ccc(C(F)(F)F)cc1	0	31	1
C[C@@H]1CN([C@H](C)CO)C(=O)c2cc(NC(=O)Nc3ccc(C(F)(F)F)cc3)ccc2O[C@@H]1CN(C)Cc1ccc(C(=O)Nc2ccccc2N)cc1	.	102*	-2
C[C@@H]1CN([C@H](C)CO)C(=O)c2cccc(NC(=O)CCCCCC(=O)Nc3ccccc3N)c2O[C@@H]1CN(C)S(=O)(=O)c1ccc(F)cc1	.	72	-1
C[C@@H]1CN([C@H](C)CO)C(=O)c2cc(NC(=O)NC3CCCCC3)ccc2O[C@H]1CN(C)Cc1ccc(-c2ccccc2)cc1	.	?	-4
O=C(Cn1c(=O)oc2ccccc21)Nc1sc2c(c1C(=O)O)CCCC2	-1	-7	1
CC1(C)CC[C@]2(C(=O)O[C@@H]3O[C@H](CO)[C@@H](O)[C@H](O)[C@H]3O)CC[C@]3(C)C(=CCC4[C@@]5(C)C[C@H](O)[C@H](O[C@@H]6O[C@H](C(=O)O)[C@@H](O)[C@H](O)[C@H]6O)[C@@](C)(CO)C5CC[C@]43C)C2C1 (stereo not given in full)	-2	0	-1
CCn1c(=O)c2c3c(sc2n2c(SCC(=O)Nc4ccc(Cl)cc4)nnc12)CCCC3	3	-14	.
Cc1ccc(Cl)cc1N(CC(=O)Nc1ccc(C(F)(F)F)cc1)S(C)(=O)=O	-2	118*	-6
COc1ccc(NC(=O)Nc2ccc3c(c2)CC(=O)N([C@@H](C)CO)C[C@H](C)[C@@H](CN(C)Cc2ccc(Oc4ccccc4)cc2)O3)cc1	4	119*	-4
CCn1c(SCC(=O)Nc2ccc(OC)c(Cl)c2)nnc1-c1ccccc1O	-3	-7	-1
COc1c(OC)c(O)c2c(=O)c(O)c(-c3ccccc3)oc2c1OC	0	58	1
Cc1cc(SCC(=O)NN)c(C)cc1Cl	4	15	1
CCCCCC[C@H](O)/C=C/CC1C(=O)CC[C@H](O)C1=O (stereo not given in full)	-1	2	-1
COc1ccc2sc(SCc3nc(N)nc(Nc4cccc(C)c4C)n3)nc2c1	-2	10	.
